These results are taken from article PMC5540273 (PLoS ONE, 2017).
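Note: KINOMEscan kinase panel screen.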

The test deals with T1, CDC2L1.
T1 construct: gene CDK11B
Conditions: concentration: 1 μM, replicates: in singlicate; n = 1.
Take `COc1ccc(Nc2nccc(-c3ccc(NC(=O)c4cc5cc(F)ccc5[nH]4)cc3)n2)cc1` [GSK1229496]: the “%Inh” value was 0%.

For `CNc1nc(-c2ccc3c(N)n[nH]c3c2)cc(N2C[C@@H](C(=O)NC3CCCCC3)OC[C@H]2C)n1` [GSK2375584], the “%Inh” value amounted to 0%.

As to `Cc1ccccc1-c1cc(-c2c[nH]nc2-c2ccccn2)ccn1` [GW680061], the “%Inh” value came out at 0%.

On to `CCn1c(-c2ccccc2)nc2cnccc21` [SB-733416], for which the “%Inh” value is 0%.

For `c1ccc(-c2ccnc3[nH]ccc23)cc1` [SB-693578], the “%Inh” value is 0%.

Consider `CC(=O)c1c(C)c2cnc(Nc3ccn(C)n3)nc2n(C2CCCC2)c1=O`, for which the “%Inh” value amounted to 0%.

Turning to `O=C(Nc1n[nH]c2cc(-c3ccsc3)ccc12)C1CC1` [SB-732932], the “%Inh” value was 13%.

Take `CSc1ccc(-c2nc3n(c2-c2ccncc2)CCC3)cc1` [SKF-105561]: the “%Inh” value is on record as 15%.

For the compound `O=C(Nc1n[nH]c2nc(-c3ccco3)c(Br)cc12)C1CCN(Cc2ccccc2)C1.O=C(O)[C@H](O)[C@@H](O)C(=O)O` (centres unmarked) [SB-742034], the “%Inh” value is 20%.

For the compound `CNc1nc(-c2ccc3c(N)n[nH]c3c2)cc(N2C[C@@H](C(=O)Nc3ccccc3)CC[C@H]2C)n1` [GSK2298859], the “%Inh” value is 0%.

`Cn1cncc1C(=O)NC1CCN(c2ccnc(Nc3ccc(F)cc3)n2)C1` (centres unmarked) [GSK1379717]: the “%Inh” value is recorded as 0%.

`O=c1cc(N2CCOCC2)nc2n(Cc3ccccc3F)ccn12` [GSK2297428]: the “%Inh” value was found to be 0%.

Turning to `CCCCc1nn2ncccc2c1-c1ccnc(NC2CC2)n1` [GW684374], the “%Inh” value came to 0%.

Take `O=C1NC(=O)C(c2ccc(Cl)cc2)=C1Nc1ccc(O)cc1` [SB-340867]: the “%Inh” value turned out to be 0%.

As to `COc1ccc(Nc2nccc(NCCNC(=O)Nc3cc(C)ccc3C)n2)cc1` [GSK1379899], the “%Inh” value is on record as 0%.

As for `CC[C@@H]1CO[C@H](C(=O)Nc2ccccc2)CN1c1cc(-c2ccc3c(N)n[nH]c3c2)nc(NC)n1` [GSK2376236], the “%Inh” value stood at 8%.

With `COc1cccc(CNC(=O)NC2CCN(c3ccnc(Nc4ccc(F)cc4)n3)C2)c1` (centres unmarked) [GSK1379723], the “%Inh” value is given as 0%.

Turning to `Cc1ccc(NC(=O)Nc2ccc(Cl)c(C(F)(F)F)c2)cc1-c1ccc(C(=O)Nc2ccncc2)cc1` [GSK1398470], the “%Inh” value is recorded as 0%.

On to `Nc1ncnc2occ(-c3ccc4c(c3)CCN4C(=O)Cc3cc(F)ccc3F)c12` [GSK2645446], for which the “%Inh” value is recorded as 0%.

For the compound `Fc1ccc(-c2nc3n(c2-c2ccncc2)CCS3)cc1` [GI98581], the “%Inh” value came to 0%.

Consider `Cc1ccc(NC(=O)Nc2ccccc2F)cc1-c1ccc(C(=O)Nc2ccncc2)cc1` [GSK1398477], for which the “%Inh” value was 8%.

`Cc1c(Cn2c(C)c(C)n3c(=O)cc(N4CCOCC4)nc23)cccc1C(F)(F)F` [GSK2328680]: the “%Inh” value was 0%.

With `COc1ccc(Nc2nccc(N3CCC(NC(=O)c4cc5ccccc5s4)C3)n2)cc1` (centres unmarked) [GSK1379738], the “%Inh” value was determined as 0%.
